This is a sample that favours compounds with a hit; in the whole collection about 2.2% have one here.
CHRM1 PAM: human M1 muscarinic receptor positive allosteric modulators, primary screen, CHO-K1 cells, Fluo-8 calcium fluorescence, 1536-well. Muscarinic acetylcholine receptor M1 (Homo sapiens), P11229. CHO-K1 hM1, ACh EC20; 0% = ACh EC20, 100% = maximal ACh. activation, % at 3 µM. hit rate 0.088% among 360,000; in the data active means activation above about 19%, passing the limit was not always enough
Target sequence (P11229 whole entry, looked up): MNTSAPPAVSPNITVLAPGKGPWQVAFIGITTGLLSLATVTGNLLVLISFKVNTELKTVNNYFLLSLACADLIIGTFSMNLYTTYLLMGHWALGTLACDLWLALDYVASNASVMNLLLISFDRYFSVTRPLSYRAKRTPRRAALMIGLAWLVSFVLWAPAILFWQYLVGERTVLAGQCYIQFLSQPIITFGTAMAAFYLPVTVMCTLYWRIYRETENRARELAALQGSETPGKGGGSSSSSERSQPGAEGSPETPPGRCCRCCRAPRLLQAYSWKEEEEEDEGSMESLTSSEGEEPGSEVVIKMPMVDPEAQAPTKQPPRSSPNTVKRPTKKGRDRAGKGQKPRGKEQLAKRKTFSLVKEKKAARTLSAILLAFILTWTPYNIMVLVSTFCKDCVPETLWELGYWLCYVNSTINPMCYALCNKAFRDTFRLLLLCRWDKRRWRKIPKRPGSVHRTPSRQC
CHRM4 PAM: human M4 muscarinic receptor positive allosteric modulators, primary screen, CHO-K1 cells, Fluo-8 calcium fluorescence. Muscarinic acetylcholine receptor M4 (Homo sapiens), P08173. CHO-K1 hM4/Gqi5, ACh EC20; 0% = ACh EC20, 100% = maximal ACh. activation, % at 3 µM. hit rate 0.4% among 360,000;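 active means activation above its plate's cutoff, the mean activation of sample wells plus 3 SD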
CHRM4 agonist: human M4 muscarinic receptor agonists, primary screen, CHO-K1 cells, Fluo-8 calcium fluorescence. Muscarinic acetylcholine receptor M4 (Homo sapiens), P08173. CHO-K1 hM4/Gqi5; vehicle 0%, full acetylcholine response 100%. activation, % at 3 µM. hit rate 0.14% among 360,000;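 active means activation above the run mean over all test wells plus 3 SD, cut at about 32% in these data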;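 further: peak over basal fluorescence ratio per well then scaled between controls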
M1 ag: human M1 muscarinic receptor agonists, primary screen, Fluo-8 calcium fluorescence, CHO-K1 cells, HTS | activation, % at 3 µM | Muscarinic acetylcholine receptor M1 (Homo sapiens), P11229 | hit rate 0.33% among 360,000 | CHO-K1 hM1, agonist mode; 0% DMSO, 100% acetylcholine EC100;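 active means activation above the run's mean compound activation plus 3 SD, cut at about 16% in these data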;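 further: peak over basal fluorescence ratio within a 140 s kinetic read after compound addition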
M4 antag: human M4 muscarinic receptor antagonists, primary screen, CHO cells, Fluo-8 calcium fluorescence. Muscarinic acetylcholine receptor M4 (Homo sapiens), P08173. CHO-hM4 cells, ACh EC80. inhibition, % at 3 µM. hit rate 0.73% among 360,000;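 active means inhibition above its plate's cutoff, the mean inhibition of sample wells plus 3 SD, cut at about 27% in these data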
M1 antag: human M1 muscarinic receptor antagonists, primary screen, CHO-K1 cells, Fluo-8 calcium fluorescence, 1536-well. Muscarinic acetylcholine receptor M1 (Homo sapiens), P11229. CHO-K1 hM1, ACh EC80 antagonist. inhibition, % at 3 µM. hit rate 1.3% among 360,000;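 active means percent inhibition above its own plate's cutoff, namely the mean of that plate's compound wells plus 3 SD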;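 further: peak over basal fluorescence ratio during 140 s after agonist addition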
Each line names hits and unclear results; the compound was inactive in the other large screens.

COc1ccc(/C=C/C(=O)Nc2ccccc2C(F)(F)F)cc1	CHRM4 PAM 21
CC1(C)Cc2ccccc2C(N/N=C/c2cccc(F)c2)=N1	none
C#Cc1ccc([C@H]2C=C(C(=O)NCc3ccccc3)O[C@@H](OCC)[C@@H]2CCCO)cc1	M1 antag 63
CCN(CC(=O)Nc1c(F)cccc1F)C(=O)/C=C/c1ccc(OCC#N)c(OC)c1	CHRM4 PAM 29
Cc1ccc(OCC(=O)NC2CCCC2)c(C)c1	none
O=C(N/N=C/c1cccc2cccnc12)c1ccccc1O	M4 antag 35
CC(C[N+](C)(C)C)OC(=O)C1(c2ccccc2)CCCC1 (stereo not given)	M1 antag 93
COc1cc(CNCCSc2nnnn2C)cc(Br)c1OCc1ccc(F)cc1	none
O=C(NNC(=O)c1ccc(Oc2ccc(C3SCCS3)cc2)o1)c1ccc(Cl)cc1	M4 antag 27
CCOC(=O)c1ccc(-n2c(CCC(=O)O)ccc2-c2cccs2)cc1	none
Cc1ccc(C(=O)NNC(=O)c2ccco2)cc1	none
CC(NC1CCN(Cc2ccccc2)CC1)c1ccc(F)cc1 (stereo not given)	M1 antag 34
CC(C)C1C(=O)N(Cc2cn(Cc3ccco3)nn2)CCS(=O)(=O)N1Cc1ccc(-c2cccc(N(C)C)c2)cc1 (stereo not given)	CHRM4 PAM 17.8
COc1cccc(NC(=O)Cn2nc(Cc3cccnc3)c3ccccc3c2=O)c1	M4 antag 59
CCCCn1nnc(NC(=O)CC23CC4CC(CC(C4)C2)C3)n1	CHRM4 PAM 15
COc1ccc(CC(=O)Nc2ccc(NC(=O)c3ccc(Br)cc3)cc2)cc1OC	none
Cc1cc(NCc2ccccc2)n2ncc(-c3ccccc3)c2n1	M1 antag 39.2
Cc1ccc(NC(=O)N2C3CCCC2CC(NC(=O)C(C)(C)C)C3)cc1 (stereo not given)	none
COc1ccc(/C=N/Nc2nc(-c3cccnc3)nc3ccccc23)cc1OC	none
Cc1nc(NC(=O)/C=C/c2ccc(C(C)(C)C)cc2)sc1C(=O)N(C)C	none
COC(=O)c1ccc(CN2CCC(Oc3cccc(C(=O)N4CCCC4)c3)CC2)cc1	M4 antag 95, M1 antag 94
CN(C(=O)COC(=O)C1c2ccccc2Oc2ccccc21)C1CCS(=O)(=O)C1 (stereo not given)	M4 antag 94.9
Cc1cc(C)cc(-n2nnnc2SCC(=O)Nc2cccc(NC(=O)c3ccco3)c2)c1	none
CN(C)CCNC(=S)NC1CCCCC1	none
Cc1nc2nc(C)c(CCC(=O)NC(C)c3ccc4c(c3)OCCO4)c(C)n2n1 (stereo not given)	M1 antag 68
CC(C)COC(=O)c1ccccc1OC(=O)c1ccncc1	none
CC(Sc1ccc(Cl)cc1)C(=O)Nc1ccc(S(=O)(=O)N2CCOCC2)cc1 (stereo not given)	M1 ag 22
CCc1nc2ccc(C(=O)NCCCN3CCN(c4ccc(F)cc4)CC3)cc2nc1CC	none
COc1ccc(-n2nc(C(=O)NCC(=O)NCCCN3CCN(C)CC3)c3ccccc3c2=O)cc1	none
CCOC(=O)c1c(NC(=O)c2ccc(S(=O)(=O)N3CCOCC3)cc2)sc2c1CCN(C)C2	CHRM4 PAM 19
Cc1ccc(CN2CCC(c3cc(-c4cccs4)n[nH]3)CC2)cc1	M1 antag 31
CCOC(=O)c1cc(/C(C)=N/OC(=O)c2ccc(C(C)(C)C)cc2)on1	none
CCOc1cccc(-c2c(C(=O)N/N=C/c3ccc(Br)cc3)nnn2-c2nonc2N)c1	M1 ag 19
COc1ccc(Nc2ncnc3sccc23)cc1OC	none
Cc1c(C(=O)N2CCN(c3ccccc3)CC2)sc2ncnc(N3CCN(c4ccccn4)CC3)c12	none
CC(=O)c1cccc(CN2CCN(CCC(C)C)C(CCO)C2)c1 (stereo not given)	none
Cc1ccc(C(=O)NNC(=S)NC(=O)c2ccco2)cc1	M1 ag 30
CCOC(=O)C1CCN(C(C)=C2C(=O)c3ccccc3C2=O)CC1	CHRM4 PAM 17
Cc1ccc(NC(=S)NCc2ccc(S(N)(=O)=O)cc2)cc1Cl	none
Cc1ccccc1OCC(=O)N/N=C1\CCOc2c(C)cccc21	none
CCCCCc1c(-c2ccccc2OC)ncn1CCc1ccccc1OC	M4 antag 34 (no result: CHRM1 PAM, M1 ag, M1 antag)
Cc1ccccc1S(=O)(=O)N1C[C@H]2CON(C)[C@H]2C[C@H]1c1cccc(-c2ccccc2)c1	none
O=C(O)c1ccccc1C(=O)NNc1ccc(Cl)cc1	none
COc1ccc(C(=O)c2cn(-c3cccc(Br)c3)nc2C(C)=O)cc1	none
CCN(CC)c1ccc2c(Cl)c(Br)c(=O)oc2c1	M1 ag 49.3, M4 antag 62.2, M1 antag 78.1
CC(=O)OC1c2ccccc2C(=O)N1Cc1ccccc1Cl (stereo not given)	M4 antag 34.2
COc1ccc(C(=O)C(CN2CCCC2)c2ccccc2)cc1 (stereo not given)	none
S=C(NCc1ccccc1)Nc1ccc(Cl)cc1	none
CCN(CC)c1ccc(C=C2C(=O)OC3(CCCCC3)OC2=O)cc1	none
CC1(C(=O)Nc2ccc3c(c2)OCCO3)CCN1C(=O)C/C=C/c1ccccc1 (stereo not given)	none
CNc1nc2cc([N+](=O)[O-])c([N+](=O)[O-])cc2nc1NC	M1 antag 29.8
CCC(=O)N1CCN(c2ccc(NC(=O)c3cc4ccccc4o3)cc2Cl)CC1	M1 antag 18
COCCN(CC1CCCN(C2Cc3ccccc3C2)C1)C(=O)CCC(N)=O (stereo not given)	M1 antag 46.9

Bioassay records from PubChem.
